Compounds with a hit are over-represented: about 2.8% of the library has one in this group of screens.
MRP reversal – MRP-mediated drug resistance reversal; H69AR cells + 2 uM doxorubicin, CellTiter-Glo, 72 h; differential viability (reversal), % at 10 µM; 85,000 compounds, 0.04% hits; AID 602;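 active = viability drop by adding the cancer drug above about 55%, with treated viability meeting a 40% cutoff, limit read from the data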;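 note: viability without doxorubicin minus viability with 2 µM doxorubicin for each compound; larger differential means the compound sensitizes cells more to doxorubicin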
ERb coact inh – blocks coactivator binding to human estrogen receptor beta; Q92731; TR-FRET ER-beta LBD / SRC1-Cy5 peptide binding; receptor agonist-loaded with 1 µM estradiol; inhibition, % at 25.6 µM; 86,000 compounds, 1.3% hits; AID 633;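 active = compounds whose percent inhibition of the receptor-coactivator binding signal exceeds about 50% in the single-dose screen, limit read from the data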;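 note: 0% = receptor plus peptide wells without compound and 100% = peptide-only wells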
ERa coact pot – ER-alpha (human) coactivator binding potentiation | P03372 | TR-FRET ERalpha-LBD/SRC-Cy5 coactivator binding, 2 h; 100 = basal binding, no effect | coactivator binding (% of control), % at 25.6 µM | 86,000 compounds, 1.3% hits; in the data active = activity above about 200%;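 note: binding measured in presence of low estradiol as agonist stimulus; 0% = peptide alone without receptor and 100% = receptor with peptide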
MRP-1 activ – MRP-1 activation; 140,000 compounds, 0.61% hits; H69AR cells + doxorubicin, viability rescue, CellTiter-Glo; viability increase, % at 10 µM;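 active = viability gain under doxorubicin at or above a set limit, the compound median plus 3 SD, cut at about 4.7% in these data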;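 note: MRP-1 overexpressing cells given doxorubicin 25 µM after compound pretreatment; 18-22 h compound pretreatment then 72 h with doxorubicin before readout; 0% = doxorubicin-only wells and 100% = vehicle-treated cells without doxorubicin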
Smad3 inh – Smad3 (human) transcription factor binding inhibition | 88,000 compounds, 0.29% hits | AID 630 | TR-FRET Smad3/Dy647-FoxH1 peptide binding, europium anti-His | inhibition, % at 25 µM | P84022;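 active = compounds that reduce the energy-transfer binding signal between the protein and its labelled peptide by more than half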;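 note: 0% = Smad3 plus labelled peptide maximal FRET and 100% = peptide-only background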
Target sequence (P84022 whole entry, looked up): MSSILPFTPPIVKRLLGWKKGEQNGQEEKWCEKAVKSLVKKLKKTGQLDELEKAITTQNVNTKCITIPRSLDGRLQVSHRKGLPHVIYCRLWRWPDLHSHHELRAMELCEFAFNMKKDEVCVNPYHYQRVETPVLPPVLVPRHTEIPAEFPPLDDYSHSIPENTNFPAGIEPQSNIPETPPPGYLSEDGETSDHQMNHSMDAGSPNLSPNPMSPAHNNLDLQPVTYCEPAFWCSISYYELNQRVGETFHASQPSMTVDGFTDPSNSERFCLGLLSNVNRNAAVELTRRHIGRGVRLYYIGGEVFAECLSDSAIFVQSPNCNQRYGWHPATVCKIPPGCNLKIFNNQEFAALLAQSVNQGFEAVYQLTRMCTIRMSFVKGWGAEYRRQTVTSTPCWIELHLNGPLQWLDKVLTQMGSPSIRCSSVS
ERa coact inh – blocks coactivator binding to human estrogen receptor alpha | P03372 | TR-FRET ER-alpha LBD / SRC-1 peptide, estradiol-bound | inhibition, % at 25.6 µM | 86,000 compounds, 1.7% hits | AID 629; in the data active = inhibition above about 50%;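 note: 0% = receptor plus peptide control and 100% = peptide only without receptor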
Numbers without * were called inactive; x = not tested or not shown; [ ] = dose if it differs, or a comment.

SMILES	MRP reversal	ERb coact inh	ERa coact pot	MRP-1 activ	Smad3 inh	ERa coact inh
Cc1ccc(-c2csc3ncn(CC(=O)N4CCOCC4)c(=O)c23)cc1C	2	78*[fluorescence artefact?]	68	-1	3	16
O=C/C(=C\Nc1ccc(Cl)cn1)c1nc2ccccc2o1	7	32	165	-7	-6	54*[fluorescence artefact?]
O=C(Nc1ccccc1N1CCOCC1)C1CCN(S(=O)(=O)c2ccc(F)cc2)CC1	x	x	x	0	x	x
CCC(C)C(NC(=O)c1ccccc1NC(=O)c1ccco1)C(=O)NC1CCCCC1 (stereo not given)	-19	21	87	-4	4	56*[fluorescence artefact?]
COc1ccc2c(C)nc(Nc3nc(C)cc(C)n3)nc2c1	-6	26	243*	-3	16	17
Cc1ccc2nc(N/N=C/c3cccc(C)n3)cc(C)c2c1	x	x	x	x	11	x
CCOC(=O)CN1CC23C=CC(O2)C(C(=O)Nc2ccc(OC)cc2OC)C3C1=O (stereo not given)	25	0	88	-1	-1	-1
COc1cccc(-c2cc(C(=O)Nc3cc(C)nn3-c3ccccc3)no2)c1	-10	-25	455*	-2	16	-64
O=C(O)C[n+]1ccccc1	x	x	x	x	8	x
O=C(NCc1ccco1)c1ccc(=O)[nH]n1	-26	67*[fluorescence artefact?]	53	-1	6	45
O=C(NCc1ccc(F)cc1)c1noc2c1CCCCC2	3	-1	98	-1	1	-11
COc1nc(Nc2nc3ccccc3c(=O)[nH]2)nc2ccc(C)cc12	0	53*[fluorescence artefact?]	147	x	40	74*[fluorescence artefact?]
Nc1ccc2nc(-c3ccccc3)[nH]c2c1	-20	25	80	-6	-6	82*[fluorescence artefact?]
CCN(CC)CCc1c(C)[nH]c(C(=O)OCc2ccccc2)c1C	4	93*[fluorescence artefact?]	6	-1	25	96*[fluorescence artefact?]
O=C(Nc1ccc([N+](=O)[O-])cn1)c1ccc(Br)o1	x	x	x	0	x	x
CC(C)CC(=O)Nc1ccc2oc(-c3ccncc3)nc2c1	-2	13	105	-1	-1	41
CCOC(=O)c1c(N)sc(=S)c2c1CCC2	9	70*	45	-1	8	55*[fluorescence artefact?]
Cn1c(=O)oc2cc(S(=O)(=O)Nc3cccc(F)c3)ccc21	10	-2	196	-1	-4	0
Cc1cccc(NC(=O)Cn2c(=O)n(Cc3ccco3)c(=N)c3c4c(sc32)COC(C)(C)C4)c1	-2	1	115	9.4*	-5	-3
CCc1nnc(NC(=O)[C@@H](NC(=O)c2cccc(S(=O)(=O)N(CC)CC)c2)C(C)C)s1	x	x	x	5.2*	x	x
COc1ccc(C(=O)Nc2ccccc2-c2nnn(CC(=O)NCc3ccco3)n2)cc1	0	1	210*	-3	-6	11
CCCSc1nc(SCC(=O)NCc2ccccc2)c2c3c(sc2n1)COC(C)(CC)C3 (stereo not given)	0	-2	298*[fluorescence artefact?]	0	-178	-16
C/C(N)=C(/C#N)C(=O)CSc1nnc(Nc2cccc(C)c2)s1	11	96*[fluorescence artefact?]	17	0	1	91*[fluorescence artefact?]
CC(C)(C)c1ccc(-c2nnc(SCC(=O)Nc3sc4c(c3C#N)CCCC4)o2)cc1	x	x	x	-2	x	x
Cc1ccc(-c2nc(NC(=O)CSc3nnnn3-c3ccccc3)ns2)cc1	-42	15	219*	-4	-6	15
SMILES	MRP reversal	ERb coact inh	ERa coact pot	MRP-1 activ	Smad3 inh	ERa coact inh
COc1ccc2c(c1)CC/C(=C\c1ccc(OC)c(Cn3nc(C)cc3C)c1)C2=O	x	26	106	-2	0	52*
COCCCn1c2nc3ccccc3nc2c2c(=O)n(Cc3ccccc3Cl)cnc21	1	12	257*	x	9	9
COc1cccc(OC)c1C(=O)N1CCN(c2ccccn2)CC1	-20	52*[fluorescence artefact?]	117	-1	8	-30
Cc1cccc(NC(=O)c2ccc(N3CCCCC3)c([N+](=O)[O-])c2)n1	x	x	x	3	x	x
O=C(O)C(Sc1ccc(Cl)cc1)Sc1ccc(Cl)cc1	x	x	x	x	-2	x
Cn1c(-c2ccc(F)cc2)cnc1SCC(=O)Nc1ccccc1N1CCOCC1	16	-3	115	-1	0	-8
O=C(Cc1ccc(Cl)cc1)Nc1ccc(-c2nnc(-c3ccco3)o2)cc1	-23	37	123	-6	12	68*[fluorescence artefact?]
COc1cc(NC(=O)c2cccs2)c(OC)cc1NC(=O)CCn1nnc2ccccc21	-10	51*[fluorescence artefact?]	112	-2	-9	-1
C[C@@]1(C(=O)O)CCC[C@@H]1C(=O)O	x	x	x	x	15	x
Cc1[nH]ccc(=O)c1OC1OC(CO)C(O)C(O)C1O (stereo not given)	x	x	x	-1	x	x
O=C(CN1CCN(Cc2ccc(Cl)cc2)C1=O)NCCCN1CCN(c2ccc(F)cc2)CC1	-3	-4	277*[fluorescence artefact?]	0	6	-5
CCOC(=O)c1ccc(N=C2NC(=O)CS2)cc1	8	-7	92	0	5	-5
Cn1nnnc1SCCNS(=O)(=O)c1ccccc1	3	3	144	1	1	10
CCCCCn1c2nc3ccccc3nc2c2c(=O)n(CC3CCCO3)c(C)nc21 (stereo not given)	-14	12	134	x	4	12
O=C(c1cc(-c2ccco2)on1)N1CCc2ccccc2C1	-29	51*	91	-3	1	58*
COc1cccc(C2CC(=O)N3CN(c4ccccc4F)CSC3=C2C#N)c1 (stereo not given)	0	-15	87	-3	7	-8
CCCOc1c(Br)cc(C2C3=C(CCCC3=O)N(C)C3=C2C(=O)CCC3)cc1OC	x	x	x	-3	x	x
CC(C)CN(CCC(=O)O)CC(C)C	-17	60*	110	3	0	-2
CN(Cc1ccccc1)C(=O)CSc1nc2ccccc2c(=O)n1Cc1ccco1	6	1	113	-1	18	8
CC(C)(N)CO[C@@H]1C[C@@H]2CC[C@@]1(C)C2(C)C	x	x	x	x	3	x
O=C(Cn1c(C(F)(F)F)nc2ccccc21)c1ccc(F)cc1	x	x	x	0	x	x
COc1ccc(NC(=O)C2C(=O)NC3(C)CC2c2ccccc2O3)cc1 (stereo not given)	18	-7	115	4.9*	-3	-4
Nc1ncnc2c1ncn2CCCCC(=O)O	x	x	x	x	16	x
Nc1c(C(=O)c2ccc(Br)s2)oc2ccccc12	-19	7	108	-4	16	-4
CC1CCN(c2nc(-c3ccccc3O)nc3ccccc23)CC1	-3	46	471*[fluorescence artefact?]	-1	4	39
SMILES	MRP reversal	ERb coact inh	ERa coact pot	MRP-1 activ	Smad3 inh	ERa coact inh
Cc1nnc(N/N=C/c2ccc(O)c([N+](=O)[O-])c2)[nH]c1=O	x	x	x	0	x	x
Cc1cc(C(=O)CSC(=S)SC(C)(C)C)ccc1Cl	x	x	x	x	16	x
O=C(O)CCn1cnc2c(=S)nc[nH]c21	x	x	x	x	53*	x
Cc1cc(NC(=O)CSc2nc3c(c(=O)n2-c2ccc(Br)cc2)SCC3)no1	-18	29	126	-7	-71	60*[fluorescence artefact?]
O=S(O)O.O=S(O)O.[Co].[NH2-].[NH2-].[NH2-].[NH2-]	x	x	x	x	6	x
COc1cc(C(=O)OCC(=O)Nc2c(F)c(F)c(F)c(F)c2F)cc(OC)c1OC	-2	37	95	0	-3	58*
